# From PubChem BioAssay
# Calls of active or inactive are those of the source. Cut-off read from the data, not from the text of the source, unless noted: active = inhibition above about 80%; inactive = the rest.
# Experiments:
# [1] = viability loss with induced miR-34 in A549 – imaging, A549 dox-inducible miR-34, nuclei and caspase counts, primary screen (AID 1347080;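 active = compounds whose cell count with miR-34 switched on is under 0.7 times the count with it off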); conditions: A549 miR-34 inducible, Hoechst nuclei count, 48 h
# [2] = growth inhibition, single agent or in combination, cell-based, chromothripsis tumors, cisplatin or BGB combos (AID 1671449); conditions: LFS_MB_P medulloblastoma cells;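 note: cells exposed for 96 hours; 0% = vehicle DMSO and 100% = killing by high DMSO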
# [3] = growth inhibition, single agent and combos, cell-based, chromothripsis tumors, cisplatin or BGB combos (AID 1671450); conditions: HDN33 neuroblastoma cells, stronger effect = higher value;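 note: cells exposed to compound for four days; 0% = vehicle DMSO and 100% = cell killing by high DMSO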
# [4] = growth inhibition, single agents and combos, ICB984, cell-based, cisplatin or BGB combos, synergistic combos for chromothripsis tumors (AID 1671451; call rule not given here;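 note: cells exposed for 96 hours before readout; 0% = vehicle DMSO and 100% = killing by high DMSO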); conditions: ICB984 medulloblastoma cells, drug combinations, stronger effect = higher value
# [5] = growth inhibition, single agents and combos, LFS_MB_1R, cell-based, cisplatin or BGB combos, synergistic combos for chromothripsis tumors (AID 1671452); conditions: LFS_MB_1R medulloblastoma cells, stronger effect = higher value;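 note: cells exposed for 96 hours before readout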
# [6] = growth inhibition, single agents and combos, HTB85, cell-based, BGB or cisplatin IC20 combos, synergistic combos for chromothripsis tumors (AID 1671453); conditions: HTB85 osteosarcoma cells, drug combinations, stronger effect = higher value;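 note: cells exposed for 96 hours before readout; 0% = vehicle DMSO and 100% = high DMSO killing control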
# [7] = growth inhibition, single agents and combos, CRL2098, cell-based, BGB or cisplatin IC20 combos, synergistic combos for chromothripsis tumors (AID 1671454); conditions: CRL2098 osteosarcoma cells, drug combinations, stronger effect = higher value;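 note: cells exposed for 96 h before readout; 0% = vehicle DMSO and 100% = killing by high DMSO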
# [8] = growth inhibition, single agents and combos, HD-MB03, cell-based, BGB or cisplatin IC20 combos, synergistic combos for chromothripsis tumors (AID 1671455; in the data active = inhibition above about 83%;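 note: 0% = vehicle DMSO and 100% = high DMSO as cytotoxic control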); conditions: HD-MB03 medulloblastoma cells, stronger effect = higher value
# [9] = growth inhibition, single agents and combos, UWB1.289, cell-based, BGB or cisplatin combos, synergistic combos for chromothripsis tumors (AID 1671456); conditions: UWB1.289 ovarian carcinoma cells, stronger effect = higher value;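 note: cells exposed to compound for four days; 0% = vehicle DMSO and 100% = killing by high DMSO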
# [10] = growth inhibition, single agents and combos, LFS_MB_2R, cell-based, cisplatin combos, synergistic combos for chromothripsis tumors (AID 1671457); conditions: LFS_MB_2R medulloblastoma cells, stronger effect = higher value;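 note: cells exposed to compound for four days before readout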
# [11] = growth inhibition, MDA-MB-436, cell-based, BGB or cisplatin combos, synergistic combos for chromothripsis tumors (AID 1671458; call rule not given here;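 note: cells exposed for 96 hours; 0% = vehicle DMSO and 100% = killing by high DMSO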); conditions: MDA-MB-436 breast carcinoma growth inhibition, drug combinations, stronger effect = higher value
# [12] = UWB1.289_BRCA1 ovarian cancer growth, cell-based, BGB or cisplatin combinations (AID 1671459); conditions: UWB1.289 BRCA1 ovarian carcinoma, drug combinations, stronger effect = higher value
# [13] = drug combination toxicity in non-malignant astrocytes – cell-based, BGB or cisplatin IC20 combos, cytotoxicity control for chromothriptic childhood tumor combination screen (AID 1671460); conditions: Human astrocytes, viability inhibition, drug combinations, at 0.5 µM, stronger effect = higher value;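 note: cells exposed to compounds for 96 hours before viability readout; 0% = vehicle and 100% = killing control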
# [14] = BT084 cell growth, single and combined drugs, ICGC_MB145, cisplatin and BGB IC40 combos (AID 1671461); conditions: BT084 medulloblastoma cells, drug combinations, stronger effect = higher value;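 note: cells exposed to drugs for 96 hours; 0% = vehicle DMSO and 100% = high DMSO full killing control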
# [15] = RCMB18 cell growth, single agent and combined, cisplatin and BGB IC40 combos (AID 1671462); conditions: RCMB18 medulloblastoma cells, stronger effect = higher value;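 note: cells exposed to compound for four days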
# [16] = CRL1545 cell growth, single agent and combined, cisplatin and BGB IC20 combos (AID 1671464); conditions: CRL1545 osteosarcoma cells, stronger effect = higher value;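 note: cells exposed to compound for 96 hours before readout; 0% = vehicle DMSO and 100% = high DMSO killing control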
# [17] = compounds altering circadian rhythm period length – cell-based, LOPAC library, luminescence reporter (AID 2774; call rule not given here;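 note: values are relative to mean of DMSO wells on each plate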); conditions: circadian reporter cells, at 7 µM, actives lie on both sides
# [18] = tested on: Hepatitis C virus NS3 helicase; experiment: blockers of NS3h binding to ssDNA – biochemical, fluorescence polarization, LOPAC1280 library, primary screen (AID 687035; in the data active = inhibition above about 37%); conditions: Purified HCV NS3 helicase, Cy5-dT15 ssDNA binding fluorescence polarization; stronger effect = higher value; concentration not given here
# [19] = compounds altering Cy5-DNA-NS3h complex signal – biochemical, LOPAC1280, artefact control for HCV NS3 helicase inhibitor project (AID 687037; call rule not given here); conditions: Cy5-DNA-NS3h complex fluorescence interference counterscreen
# [20] = galactose survival enhancers in mitochondrial complex I cybrids – cell-based, galactose medium, ATP luminescence, primary screen (AID 1645843;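 active = z-score of at least 1.8 in each of two replicates, scored against plate mean and spread of sample wells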;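 note: positive z means more ATP and so rescue of galactose-driven cybrid death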); conditions: complex I mutant cybrid cells, 72 h, stronger effect = higher value
# [21] = compounds altering viability of human ES cells (AID 493140; call rule not given here;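 note: cells exposed to compounds for four days before counting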); conditions: human embryonic stem cell survival screen; stronger effect = higher value
# [22] = P. berghei load reduction in hepatocytes – cell-based, HepG2, luciferase luminescence, HepG2 viability, primary screen (AID 624349; in the data active = parasite load remaining mostly below about 12%, no sharp cut-off; inactive = mostly above about 10%;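 note: 100% = mean of DMSO negative control wells on the same plate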); conditions: P. berghei liver stage in HepG2, luciferase luminescence, concentration not given here; parasite load remaining: stronger effect = lower value; viability: measured here: HepG2 viability without parasites
# [23] = stronger effect = lower value, cell number ratio, induced over uninduced
# [24] = measured here: relative caspase fold change +Dox/-Dox
# [25] = measured here: total cells with miR-34 induction, stronger effect = lower value
# [26] = measured here: total cells without miR-34 induction
# [27] = measured here: combination with BGB IC40, at 0.05 µM
# [28] = measured here: with BGB IC20 combination, at 0.5 µM
# [29] = measured here: with cisplatin IC20 combination, at 0.5 µM
# [30] = measured here: combination with cisplatin, at 0.5 µM
# [31] = measured here: combination with cisplatin, at 5 µM
compound,measurement,setting,value
Cc1ccc(NC(=O)CCCCCC(=O)Nc2ccccc2N)cc1,fold change,[1]; [23],1.01 (inactive)
same,fold change,[1]; [24],1.02
same,cell count,[1]; [25],5390
same,cell count,[1]; [26],5360
same,inhibition,"[2]; at 0.5 µM, stronger effect = higher value",2.92% (inactive)
same,inhibition,"[2]; measured here: combination with BGB IC20, at 0.005 µM",-29.8%
same,inhibition,"[2]; measured here: combination with BGB IC40, at 0.005 µM",-45%
same,inhibition,[2]; [27],-45.4%
same,inhibition,"[2]; measured here: combination with cisplatin, at 0.5 µM, stronger effect = higher value",-6.67%
same,inhibition,"[2]; measured here: combination with cisplatin, at 5 µM, stronger effect = higher value",65.8%
same,inhibition,"[3]; BGB combo, at 5 µM",11%
same,inhibition,[3]; at 0.5 µM,-14.2% (inactive)
same,inhibition,"[3]; cisplatin combo, at 5 µM",32%
same,inhibition,[3]; [28],-21.3%
same,inhibition,[3]; [29],-11%
same,inhibition,"[3]; single agent, at 5 µM",25.4%
same,inhibition,"[4]; BGB IC20 combo, at 0.005 µM",-3.62%
same,inhibition,"[4]; BGB IC40 combo, at 0.005 µM",-26.5%
same,inhibition,"[4]; BGB IC40 combo, at 0.05 µM",6.33%
same,inhibition,[4]; at 0.5 µM,-27.2% (inactive)
same,inhibition,"[4]; cisplatin combo, at 0.05 µM",1.63%
same,inhibition,"[4]; cisplatin combo, at 0.5 µM",-36.9%
same,inhibition,"[4]; cisplatin combo, at 5 µM",-6.29%
same,inhibition,"[4]; measured here: 5 uM single agent, at 5 µM",-12.7%
same,inhibition,[5]; at 0.5 µM,-31.8% (inactive)
same,inhibition,[5]; [27],-38%
same,inhibition,[5]; [30],-38.7%
same,inhibition,[5]; [31],61.4%
same,inhibition,[6]; at 0.5 µM,-11.4% (inactive)
same,inhibition,"[6]; measured here: with BGB IC20, at 0.5 µM",11.7%
same,inhibition,"[6]; measured here: with BGB IC20, at 5 µM",31.2%
same,inhibition,"[6]; measured here: with cisplatin IC20, at 0.5 µM",-26.9%
same,inhibition,"[6]; measured here: with cisplatin IC20, at 5 µM",33.8%
same,inhibition,"[6]; single agent, at 5 µM",12.7%
same,inhibition,[7]; at 0.5 µM,-71% (inactive)
same,inhibition,"[7]; measured here: combination with BGB at IC20, at 0.5 µM",-75.9%
same,inhibition,"[7]; measured here: combination with cisplatin at IC20, at 0.5 µM",-67.2%
same,inhibition,[8]; at 0.5 µM,-7.72% (inactive)
same,inhibition,"[8]; measured here: combo with BGB at IC20, at 0.5 µM",0.828%
same,inhibition,"[8]; measured here: combo with cisplatin at IC20, at 0.5 µM",-9.85%
same,inhibition,[9]; at 0.5 µM,-13.2% (inactive)
same,inhibition,"[9]; measured here: inhibition with BGB combination, at 0.05 µM",-44.6%
same,inhibition,"[9]; measured here: inhibition with cisplatin combination, at 0.05 µM",-27.1%
same,inhibition,[10]; at 0.5 µM,-23.5% (inactive)
same,inhibition,[10]; [30],-17.5%
same,inhibition,[10]; [31],50.2%
same,inhibition,[11]; at 0.5 µM,-27.5% (inactive)
same,inhibition,"[11]; measured here: BGB combination, at 0.5 µM",-25.9%
same,inhibition,"[11]; measured here: BGB combination, at 5 µM",-14.6%
same,inhibition,"[11]; measured here: cisplatin combination, at 0.5 µM",-44.2%
same,inhibition,"[11]; measured here: cisplatin combination, at 5 µM",15.1%
same,inhibition,"[12]; BGB combination, concentration series, at 5 µM",23.3%
same,inhibition,[12]; at 0.5 µM,-23.2% (inactive)
same,inhibition,"[12]; cisplatin combination, concentration series, at 5 µM",51.6%
same,inhibition,[13],-11.1% (inactive)
same,inhibition,[13]; measured here: combo with BGB IC20,-7.99%
same,inhibition,[13]; measured here: combo with cisplatin IC20,-17.6%
same,inhibition,[14]; at 0.5 µM,-11.1% (inactive)
same,inhibition,"[14]; cisplatin combination, at 0.5 µM",8.17%
same,inhibition,"[14]; cisplatin combination, at 5 µM",68.8%
same,inhibition,"[14]; measured here: BGB IC40 combination 0.05 uM, at 0.05 µM",-52.4%
same,inhibition,"[14]; single agent, at 5 µM",25.1%
same,inhibition,[15]; at 0.5 µM,6.99% (inactive)
same,inhibition,"[15]; cisplatin combo, at 5 µM",67.3%
same,inhibition,"[15]; measured here: BGB IC40 combination, at 0.05 µM",-18.3%
same,inhibition,[15]; [30],0.344%
same,inhibition,"[15]; single agent, at 5 µM",35.9%
same,inhibition,[16]; at 0.5 µM,6.85% (inactive)
same,inhibition,[16]; [28],21.7%
same,inhibition,[16]; [29],-2.22%
same,inhibition,"[16]; single agent, at 0.05 µM",-29%
same,inhibition,"[16]; single agent, at 5 µM",60.5%
N=C(N)c1ccc(OCCCCCOc2ccc(C(=N)N)cc2)cc1 (tested in a mixture with another compound),period change,[17],0.16 h (inactive)
same,inhibition,[18],-1% (inactive)
same,fluorescence ratio (interference),[19],1 (inactive)
same,fold change,[1]; [23],1.03 (inactive)
same,fold change,[1]; [24],0.748
same,cell count,[1]; [25],3790
same,cell count,[1]; [26],3670
same,z-score,[20],-1.29 (inactive)
CN1CC(=O)N2C(Cc3c([nH]c4ccccc34)C2c2ccc3c(c2)OCO3)C1=O (stereo unspecified),fold change,[1]; [23],0.932 (inactive)
same,fold change,[1]; [24],1.44
same,cell count,[1]; [25],6940
same,cell count,[1]; [26],7450
same,z-score,[20],1.56 (inactive)
NCCC1CCCC(CCN)N1 (stereo unspecified),period change,[17],0.21 h (inactive)
same,inhibition,[18],-7% (inactive)
same,fluorescence ratio (interference),[19],0.9 (inactive)
same,fold change,[1]; [23],1.09 (inactive)
same,fold change,[1]; [24],1.24
same,cell count,[1]; [25],10800
same,cell count,[1]; [26],9840
same,z-score,[20],0.405 (inactive)
COc1c2c(nc3ccccc13)OC(C(C)(O)CO)C2 (stereo unspecified),period change,[17],0.065 h (inactive)
same,survival,[21],14.3 (inactive)
same,parasite load remaining,[22],78.4% (inactive)
same,viability,[22],73.1%
same,fold change,[1]; [23],0.919 (inactive)
same,fold change,[1]; [24],0.535
same,cell count,[1]; [25],8340
same,cell count,[1]; [26],9080
